Data taken from PubChem BioAssay (NCI).
Compounds without any hit were thinned out: in the full panel of roughly 79,000, 15% have a hit. Values without a mark were called inactive. Activity calls are given as the source filed them. No stated cut-off is given here; in the data, active means growth inhibition above about 70%; inactive means the rest.

Assays:
[1] = NCI Yeast Anticancer Drug Screen. Data for the rad50 strain (AID 155);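 further: 0% = growth of vehicle-only cultures of the same strain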; conditions: S. cerevisiae rad50 strain growth inhibition; at 50.0 µM; active compounds read high
Method in brief: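 Genetically altered yeast (DNA repair pathway); compound treatment; growth inhibition vs vehicle ctrl.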

[2] = NCI Yeast Anticancer Drug Screen. Data for the mec2-1 strain (AID 157); conditions: S. cerevisiae mec2-1 strain, at 50.0 µM, active compounds read high
Method in brief: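 Each compound was tested on mec2-1 yeast, a strain altered in DNA damage repair or cell cycle control. Growth inhibition is reported relative to vehicle.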

[3] = NCI Yeast Anticancer Drug Screen. Data for the sgs1 mgt1 strain (AID 161);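 further: 0% = growth of cultures given vehicle only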; conditions: S. cerevisiae sgs1 mgt1 strain, at 50.0 µM, active compounds read high
Method in brief: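 Inhibition of yeast growth, normalised to vehicle-treated controls, is reported for a strain bearing genetic alterations in DNA damage repair.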

[4] = NCI Yeast Anticancer Drug Screen. Data for the cln2 rad14 strain (AID 165);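 further: 0% = growth equal to vehicle treated cultures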; conditions: S. cerevisiae cln2 rad14 strain, at 50.0 µM, active compounds read high
Method in brief: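 Test compounds were added to cln2 rad14 yeast cultures; inhibition of growth was then determined by comparison with vehicle treatment.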

[5] = NCI Yeast Anticancer Drug Screen. Data for the bub3 strain (AID 167); conditions: S. cerevisiae bub3 mutant strain, at 50.0 µM, active compounds read high
Method in brief: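 Yeast carrying a defined mutation is treated with each compound, and growth is compared with that of vehicle-exposed cells to give inhibition.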

[6] = NCI Yeast Anticancer Drug Screen. Data for the mlh1 rad18 strain (AID 175); conditions: S. cerevisiae mlh1 rad18 strain growth inhibition; at 50.0 µM; active compounds read high
Method in brief: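 Inhibition values reflect reduced growth of mutant yeast versus vehicle-treated controls following compound exposure; the mutations affect DNA damage repair.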

Row | SMILES | growth inhibition [1] | growth inhibition [2] | growth inhibition [3] | growth inhibition [4] | growth inhibition [5] | growth inhibition [6]
1 | O=C1OC(c2cccc(Cl)c2)=N/C1=C\c1cc(Br)ccc1O | 20.6% | 5.7% | 27.8% | 5.2% | -0.4% | 5.95%
2 | COC(=O)C1=CO[C@@H](O)[C@@H]2C(C)OC(=O)C[C@H]12 (stereo partly specified) | -8.5% | -28.3% | -6.9% | 3.2% | -10.8% | -15.2%
3 | CCCCCC/C=C1\CCC(CN(C)C)C1=O (stereo unspecified) | 79.4% (active) | 93.2% (active) | 91.1% (active) | 89.8% (active) | 90.7% (active) | 91.4% (active)
4 | O=[N+]([O-])c1cc(Cl)cc2cc(Br)cnc12 | 4.2% | 15.3% | -19.9% | 3.8% | 10.5% | 4.4%
5 | CC(=O)Nc1ccc(C(=O)C=O)cc1 | -1.45% | -4.4% | 4.2% | 26.5% | -13.9% | -40.8%
6 | CC(CN(C)C)C(=O)C(=Cc1ccccc1)C(=O)C(C)CN(C)C (stereo unspecified) | 40.1% | 13.1% | 16.9% | 22.5% | -2.5% | 20%
7 | CC(C)N(C(=O)C12C3C4C5C3C1(C(=O)N(C(C)C)C(C)C)C5(C#N)C42)C(C)C (stereo unspecified) | 22.6% | 3.65% | 5.6% | 13.7% | 13.4% | 4.2%
8 | CC1(C)CCc2cc3c(O)c(-c4ccccc4)c(=O)oc3cc2O1 | -9.45% | 2.15% | -0.65% | -17.2% | -5.75% | 7.45%
9 | CCOC(=O)c1[nH]n(-c2ccccc2)c(=O)c1/C=N/C(N)=S | 2% | -1.95% | -15.8% | 14.1% | 17.8% | 8.45%
10 | NC(=O)C(Cc1ccc(O)cc1)NC(=O)c1ccccc1 (stereo unspecified) | -8.8% | -16.6% | -0.1% | 1.85% | 22.1% | -14.2%
11 | O=C(O)c1ccc(-n2cnc3c(=O)[nH]cnc32)cc1 | -8.6% | -12.9% | -13.3% | -9.45% | -4.9% | -7.85%
12 | CCCCCCCCC/C=C\C(=O)O | 4.6% | -12.5% | 10.2% | -22.9% | -13.8% | 37%
13 | CC/C(C)=N/NS(C)(=O)=O | 12.8% | -7.55% | -0.35% | 2.25% | -44.8% | -10.9%
14 | C=C(C)C(=O)Nc1ccc(NS(=O)(=O)c2ccc(C(C)CC)cc2)c(O)c1 (stereo unspecified) | 9.3% | -8.7% | 18.1% | 35.5% | 14.9% | 1.2%
15 | C/C(=N/Nc1ccc([N+](=O)[O-])cc1[N+](=O)[O-])C1=CCCCC1 | -0.2% | -1.35% | -0.95% | -4.8% | 3.15% | -4.85%
16 | C#Cc1c(C)c(/C=C/C(C)=C/C=C/C(C)=C/C(=O)OC)n(C)c1C | 12.2% | 4.7% | 20.3% | 10.8% | 23.6% | 23.4%
17 | CN(/N=C/c1ccccn1)C1=NCCN1 | -23.9% | -29.4% | -31.2% | 2.75% | 6.55% | -21.4%
18 | CCOc1ccccc1NC(=O)C(=O)c1c(O)c2ccc(O)cc2oc1=O | 25.7% | 9.55% | 4.8% | 1.8% | -3.25% | -1.75%

Row | SMILES | growth inhibition [1] | growth inhibition [2] | growth inhibition [3] | growth inhibition [4] | growth inhibition [5] | growth inhibition [6]
19 | O=C(O)c1ccc([C@@H]2C(=O)N(O)[C@@H]3C=CC[C@@H]32)cc1 | -8.4% | -12.8% | -7.45% | 19.7% | -14.7% | 8.25%
20 | C#Cc1cccc(N=Cc2cc(Cl)cc(C)c2O)c1 | 16.1% | 10.8% | 36.5% | 10.1% | 37.7% | 33.7%
21 | O=C1c2cc3c(cc2CC12Cc1cc4c(cc1C2=O)CCCC4)CCCC3 | -42.1% | -14.2% | -22.3% | -16.8% | -4.25% | -37.1%
22 | CN(C)C1C(CO)C(CO)C1(C)C (stereo unspecified) | -5.5% | -8.5% | -3.9% | -11.9% | -2.25% | -7.55%
23 | O=c1c(SCc2ccc(Cl)cc2)c(SCc2ccc(Cl)cc2)cnn1-c1ccccc1 | -5.7% | -17.2% | 19.2% | 6.65% | -6.6% | 13.1%
24 | Cc1c(Cl)c2ccc(N(C)C)cc2[nH]c1=O | -2.9% | 0.45% | -0.1% | -6.35% | 11.2% | 7.65%
25 | C=C1CC[C@H]2C(=O)OC(c3ccoc3)C[C@]2(C)C/C=C\C=C/1C(=O)OC (stereo partly specified) | -10.8% | -11.7% | -19.8% | -6% | -27.2% | -22.6%
26 | O=C(c1ccc(Br)cc1)C1SC2(C(=O)c3ccc(Br)cc3)SC(C(=O)c3ccc(Br)cc3)C(C(=O)c3ccc(Br)cc3)SC2(C(=O)c2ccc(Br)cc2)SC1C(=O)c1ccc(Br)cc1 (stereo unspecified) | -8.8% | 3.75% | -17.4% | -11.9% | -2.95% | -24.4%
27 | CC(=O)OC(C(=O)N1CC1)C(OC(C)=O)C(OC(C)=O)C(OC(C)=O)C(=O)N1CC1 (stereo unspecified) | 24.1% | 20.9% | 25.4% | 10.1% | 28.6% | 29.3%
28 | CCOC(=O)c1cn(C)c2c1C(O)=C(C(=O)OC)CC(=O)N2 | 4.5% | 1.1% | -14.2% | 7.2% | -12.6% | -26.8%
29 | COC(=O)C(=O)C(C(=O)C1=NS(=O)(=O)c2cc(S(N)(=O)=O)c(Cl)cc2N1)c1nc2ccc(C(=O)c3ccccc3)cc2[nH]c1=O (stereo unspecified) | -9.7% | -18.1% | -18% | 6% | -19.9% | -19.2%
30 | ClCCOCOc1ccc2ccccc2c1 | 29.6% | 23.9% | 43.6% | 16.7% | 26.6% | 26.9%
31 | CCCCCC/C=C\CCCCCCCCCc1cccc(OC)c1O | 18.4% | 6.65% | -4.3% | 14.5% | 7.8% | 11.7%
32 | Cc1ccc(S(=O)(=O)N2CCN(S(=O)(=O)c3ccc(C)cc3)CCN(S(=O)(=O)c3ccc(C)cc3)Cc3cc(Br)c(Br)cc3CN(S(=O)(=O)c3ccc(C)cc3)CC2)cc1 | -24.1% | -6.05% | -23.3% | 17.6% | -3.1% | -10.3%
33 | CCC(CC)C(=O)OCCOCCOCCOC(=O)C(CC)CC | -9.3% | -16.8% | -2.15% | 6.8% | -3.35% | 1%
34 | CCCCCCCCCCCCCCCCNc1nc(=O)n(C2CC(O)C(COP(=O)(O)OC3CC(n4cc(F)c(=O)[nH]c4=O)OC3CO)O2)cc1F (stereo unspecified) | -2.05% | -6.05% | -25.9% | 0.95% | -42.6% | -31.6%
35 | CCCCSC1=NCCN1 | 14.8% | 9.15% | -3.9% | 5.5% | 5.25% | 10.5%
36 | O=C(Nc1ccccc1)C1CC=C2CCC3OC(=O)C1C23 (stereo unspecified) | -11.4% | -16.7% | -23.4% | -16% | -14.7% | -18.1%
